Source: PubChem BioAssay (National Center for Advancing Translational Sciences (NCATS))
Most compounds without a hit are left out; they make up all but 0.51% or so of the library.
Vif-APOBEC3G blk: inhibitors of Vif-APOBEC3G interaction; HeLa A3G-eYFP + Vif (tagged APOBEC3G with the HIV-1 protein that degrades it), YFP fluorescence, overnight; Potency, µM (doses to about 46.1 µM), inactives show top-dose activity, negative = active, hits mostly inhibitors; AID 602310; hit rate 0.076% among 410,000; note: % is set by controls: 0 for no effect and ±100 for the full control effect; nearly all actives have a fitted effect of over 60% in size
Target sequence (Q9HC16 whole entry, looked up): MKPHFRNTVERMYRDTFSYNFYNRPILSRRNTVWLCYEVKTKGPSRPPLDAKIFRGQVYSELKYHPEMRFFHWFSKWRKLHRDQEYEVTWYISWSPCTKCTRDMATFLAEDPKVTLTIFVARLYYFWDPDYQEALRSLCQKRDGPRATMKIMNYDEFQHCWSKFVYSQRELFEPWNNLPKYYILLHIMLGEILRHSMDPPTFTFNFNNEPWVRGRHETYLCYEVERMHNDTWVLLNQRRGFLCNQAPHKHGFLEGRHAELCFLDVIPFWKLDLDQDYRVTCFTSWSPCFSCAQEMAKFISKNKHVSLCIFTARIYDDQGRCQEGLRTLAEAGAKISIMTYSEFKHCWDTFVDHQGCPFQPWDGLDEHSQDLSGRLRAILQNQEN
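Read-out is eYFP fluorescence (Ex 488/Em 500-530) from Vif-expressing HeLa A3G-eYFP cells; more signal means A3G escaped Vif-mediated degradation. Cells plated overnight, compound pinned in, incubated overnight at 37 deg C.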
Vif-A3F inh: Vif-A3F binding inhibition | hit rate 0.2% among 390,000 | HeLa A3F-eYFP + Vif (tagged APOBEC3F with the HIV-1 protein that degrades it), YFP fluorescence increase | Potency, µM (top dose mostly 46.1 µM), for inactives: top-dose activity, negative = active; note: % of control where 0% means no effect; nearly all actives have a fitted effect of over 65% in size
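Fluorescence increase (Ex 488/Em 500-530) after overnight compound treatment at 37 deg C flags inhibition of Vif-driven A3F-eYFP loss in stable HeLa A3F-eYFP/Vif cells seeded overnight beforehand.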
Epigenetic reg: derepresses silenced GFP reporter in murine cells; murine LDR cells, GFP reporter derepression, 30 h; Potency, µM (doses to about 53.9 µM), for inactives: at the highest dose GFP activation, actives largely listed as activators; hit rate 0.2% among 280,000; note: % of control where 0% means no effect; nearly all actives have a fitted effect of over 60% in size
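In this reporter-derepression format, murine cells bearing a silenced integrated CMV-GFP locus incubate with test compound (30 h, 37 C), then are washed and imaged; fluorescent objects of 20–120 um count as induced cells.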
PINK1 expr mod: PINK1 expression modulation. PINK1 immunofluorescence, high-content cytometry, 24 h. Potency, µM (highest dose often 76.6 µM), without a hit: top-dose activation (PINK1 increase), usual class: activators. hit rate 0.2% among 410,000. AID 624263; active = well fitted activation curve with a large enough effect; inconclusive = small, poorly fitted or top-dose-only effect; cell line not stated here; note: % of control where 0% means no effect; nearly all actives have a fitted effect of over 65% in size
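PINK1 protein level read as immunofluorescence by microplate cytometer in a fixed, stained stable cell line after 24 h exposure to five compound concentrations, with CCCP as control.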
* marks the source's active call; other numbers are inactive results; [ ] = another dose, or the depositor's remark. Unless noted, calls come from the whole dose curve; as a rule, active = well fitted curve in the direction sought with a large enough effect; inconclusive = small, poorly fitted or top-dose-only effect, or another doubt; inactive = no such curve, though single readings can be large; an effect the other way counts as inactive or inconclusive. Potency is the fitted concentration of half-maximal effect.

For O=C(C[n+]1cccc2ccccc21)c1ccc(F)cc1 the results were Vif-APOBEC3G blk -4%.
Screening NC(=NCc1ccco1)NC(=O)c1ccc(Cl)cc1 returned Vif-APOBEC3G blk 0%, Vif-A3F inh 0% and PINK1 expr mod 0%.
COc1ccc(-c2csc(NC(=O)c3ccccc3NS(=O)(=O)c3ccc(C)cc3)n2)cc1 was read as Vif-APOBEC3G blk -19%, Vif-A3F inh -2%, Epigenetic reg 0% and PINK1 expr mod 14µM*.
O=C(OCC12CC3CC(CC(C3)C1)C2)c1ccc(NCc2cc(O)ccc2O)cc1 was read as Vif-APOBEC3G blk -15%, Vif-A3F inh 22µM* and PINK1 expr mod -2%.
`O=C(NCc1cccc(OC(F)(F)F)c1)c1cccc2c1C(=O)c1ccc(-c3ccc(F)cc3OCc3ccccc3)cc1S2(=O)=O` gave Vif-APOBEC3G blk -6%, Vif-A3F inh 3% and PINK1 expr mod 1%.
Cc1cccc(NC(=O)COc2cccc3c2CCN(C)C3=O)c1 was read as Vif-APOBEC3G blk -9%, Vif-A3F inh 7%, Epigenetic reg -5% and PINK1 expr mod -1%.
`COc1ccccc1OCc1nnc(SCC(=O)Nc2ccc(C)cc2)n1C` gave Vif-APOBEC3G blk -2%, Vif-A3F inh 2%, Epigenetic reg 5% and PINK1 expr mod 1%.
Screening COc1ccc(-c2noc(C3CC(=O)N(c4cc(C)cc(C)c4)C3)n2)cc1 (stereo not drawn) returned Vif-APOBEC3G blk -2%, Vif-A3F inh 3%, Epigenetic reg 0% and PINK1 expr mod 1%.
Screening COc1ccc2nc(N3CCCCC3)c(C#N)cc2c1 returned Vif-APOBEC3G blk -7%, Vif-A3F inh -19%, Epigenetic reg -1% and PINK1 expr mod 1%.
`Cc1ccc(NS(=O)(=O)c2cc(C(=O)Nc3cccc([N+](=O)[O-])c3)ccc2C)cc1` gave Vif-APOBEC3G blk -6%, Vif-A3F inh inconclusive, Epigenetic reg 2% and PINK1 expr mod inconclusive.
`Nc1ccc2nc3c(=O)n(C4CCCCC4)c(=O)[nH]c3nc2c1` gave Vif-APOBEC3G blk inconclusive, Vif-A3F inh 13µM*, Epigenetic reg 2% and PINK1 expr mod 0%.
For CN1CCN(c2ccc(NC(=O)c3ccc([N+](=O)[O-])o3)cc2Cl)CC1 the results were Vif-APOBEC3G blk inconclusive, Vif-A3F inh -1% and PINK1 expr mod 9%.
Screening CCN(CC)C(=S)SSC(=S)N(CC)CC returned Vif-APOBEC3G blk -10%, Vif-A3F inh 8%, Epigenetic reg 0.25µM* and PINK1 expr mod 1%.
Screening CN1CCN(c2cc(-c3ccc4ccccc4c3)nc3ccnn23)CC1 returned Vif-APOBEC3G blk 2% and PINK1 expr mod 45µM*.
CCN1CCc2c(sc(NC(=O)Nc3ccc(Cl)c(Cl)c3)c2C(N)=O)C1 was read as Vif-APOBEC3G blk inconclusive, Vif-A3F inh inconclusive, Epigenetic reg inconclusive and PINK1 expr mod 14µM*.
`NC(=S)n1[nH]c(-c2ccc([N+](=O)[O-])cc2)c(N=Nc2cccc(Cl)c2)c1=O` gave Vif-APOBEC3G blk -1%, Vif-A3F inh -3%, Epigenetic reg -1% and PINK1 expr mod 13µM*.
`CCN1/C(=C/c2ccc3cc(C)ccc3[n+]2CC)Sc2cc(C)ccc21` gave Vif-APOBEC3G blk 4%, Vif-A3F inh inconclusive, Epigenetic reg 2.8µM* and PINK1 expr mod inconclusive.
O=C(N/N=C/c1ccc([N+](=O)[O-])o1)c1cc2c(ccc3ccccc32)o1 was read as Vif-APOBEC3G blk inconclusive, Vif-A3F inh 7.9µM*, Epigenetic reg inconclusive and PINK1 expr mod 8%.
For COc1ccccc1NS(=O)(=O)c1cc([N+](=O)[O-])ccc1N/N=C/c1c(C)[nH]c2ccccc12 the results were Vif-APOBEC3G blk inconclusive, Vif-A3F inh inconclusive, Epigenetic reg inconclusive and PINK1 expr mod 9%[38.3 µM].
`CCN(CC)c1ccc(/C=C/c2ccccn2)cc1` gave Vif-APOBEC3G blk 3.2µM*.
COc1ccccc1CNc1nc2ccc(C)cc2n2nnnc12 was read as Vif-APOBEC3G blk -3%, Vif-A3F inh 13µM*, Epigenetic reg inconclusive and PINK1 expr mod 1%.
Screening CCN(CC)c1nc(C)c(C(=S)Nc2cc([N+](=O)[O-])ccc2Cl)s1 returned Vif-APOBEC3G blk 5%, Vif-A3F inh 11µM*, Epigenetic reg 4% and PINK1 expr mod 9%.
`Nc1c(C(=O)O)sc2nc3c(cc12)CCCC3` gave Vif-APOBEC3G blk 3%, Vif-A3F inh 2%, Epigenetic reg -1% and PINK1 expr mod 2%.
`COc1ccc(CNC(=O)C2Cc3c(-c4ccccc4Oc4ccccc4)ccnc3O2)cc1OC` (stereo not drawn) gave Vif-APOBEC3G blk -7% and PINK1 expr mod 2%.
`CCCCSc1nc(SCC(=O)NCc2ccco2)c2c3c(sc2n1)COC(C)(CC)C3` (stereo not drawn) gave Vif-APOBEC3G blk 1%, Vif-A3F inh 0% and Epigenetic reg -1%.
`N#Cc1c(C(F)(F)F)cc(-c2cccs2)nc1SCC(=O)Nc1cccc(C(F)(F)F)c1` gave Vif-APOBEC3G blk inconclusive, Vif-A3F inh 10µM*, Epigenetic reg 16µM* and PINK1 expr mod inconclusive.
For Cc1cc2nc(-c3ccc(SCC(=O)Nc4ccc(S(=O)(=O)N5CCCC5)cc4)nc3)[nH]c2cc1C the results were Vif-APOBEC3G blk -7%, Vif-A3F inh 11µM*, Epigenetic reg 7% and PINK1 expr mod 4%.
For O=C(O)COc1ccc(C(=O)c2cccs2)c(Cl)c1Cl the results were Epigenetic reg 0%.
`O=C1CSC(=S)N1c1cccnc1` gave Vif-APOBEC3G blk 1%, Vif-A3F inh -6%, Epigenetic reg -1% and PINK1 expr mod 3%[38.3 µM].
CCOCCCNC(=O)/C(C#N)=C/c1ccc([N+](=O)[O-])o1 was read as Vif-APOBEC3G blk inconclusive, Vif-A3F inh 13µM*, Epigenetic reg 4µM* and PINK1 expr mod 0%.
`CN(C)c1ccc2nc3c(=O)[nH]c(=O)nc-3n(CC(O)C(O)C(O)CO)c2c1` (stereo not drawn) gave Vif-APOBEC3G blk 2%, Vif-A3F inh 8.9µM* and PINK1 expr mod 3%.
`CC(=O)Nc1ccc(/C(C)=N/NC(=O)c2ccc(COc3ccccc3Cl)o2)cc1` gave Vif-APOBEC3G blk -5%, Vif-A3F inh -5% and PINK1 expr mod 3%.
Screening CN(C)c1ncc2nc(-c3cccs3)c(=O)n(-c3ccccc3)c2n1 returned PINK1 expr mod 40µM*.
